# Source: PubChem BioAssay
# Activity calls are given as the source filed them.
# System: Neuregulin-1 EGF-like domain
# Assay: binders of neuregulin-1 EGF-like domain, primary screen, biochemical, small-molecule microarray, 635 nm fluorescence (AID 1081);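 further: binding of the protein to compounds printed on small-molecule microarray slides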
# Conditions: small-molecule microarray binding, higher = more signal
row,SMILES,composite z-score
1,COC(=O)C1=C(C)[C@@H](O)[C@@H](C)[C@H](c2c(OC)c(OC)c(C)c(OC)c2OC)O1,0.0778
2,CC(C)C[C@@H]1NC(=O)[C@H]2C[C@@H](C(=O)O)[C@@H](c3ccc(O)cc3)N2C1=O,1.29
3,CC(=O)OC[C@H]1O[C@@H](ON=C[C@@H](C)[C@H](OCc2ccccc2)C(C)C)[C@H](OC(C)=O)[C@@H](OC(C)=O)[C@@H]1OC(C)=O,-1.19
4,COc1ccc(O[C@@H]2[C@H](O)CO[C@H]2C=CC#Cc2ccccc2)cc1,-0.203
5,CCN1C(=O)[C@H]2[C@H]3[C@H](O)[C@H](O)CC(=NOC[C@@H](C)[C@H](OCc4ccccc4)C(C)C)[C@@H]3CC[C@H]2C1=O,0.221
6,COC(=O)[C@]1(CO)N=C(c2ccc(OCCCO)cc2)O[C@@H]1c1ccccc1N=[N+]=[N-],0.938
7,CCCCCN1CC=CC23O[C@@H]4C=CCOC(=O)[C@@H]4[C@H]2C(=O)N(CCCCCCO)[C@@H]3C1=O (stereo partly drawn),0.975

# System: not listed separately
# Assay: FRG1 promoter luciferase signal modulators, primary screen, FRG1 inhibition for FSHD, cell-based, C2C12 myotubes, firefly/Renilla luciferase, luminescence (AID 1084)
# Conditions: higher = more signal, called active from +8 up or from −8 down
row,SMILES,z-score
1,Cc1ccc(C2CC=C(C(=O)O)CN2S(=O)(=O)c2ccc(C)cc2)cc1 (stereo not drawn),-2.06 (inactive)
2,COc1ccc([Si](C)(C)[C@H]2[C@H](CC(=O)N3CCC[C@H]3CO)O[C@@]3(C(=O)N(Cc4cccc(N5C(=O)COc6ccccc65)c4)c4ccccc43)[C@@H]2C)cc1,-4.78 (inactive)
3,CC(CCN1CCc2nc(-c3ccccc3)c(-c3ccccc3)cc2C1)=NOC[C@@H](C)[C@H](OCc1ccccc1)C(C)C,0.764 (inactive)
4,CN1C(=O)C2C(C1=O)C1C=C(CCCO)C2C(c2ccc(CN3CCCC3)cc2)N1C (stereo not drawn),0.243 (inactive)
5,CCc1cc2c(nc1CC)CCN(CCC(C)=NO[C@@H](C)c1cc(-c3c(C)cc(C)cc3C)no1)C2,-1.01 (inactive)
6,CS(=O)(=O)CCOC(=O)C1=CC(CCCO)=CC(c2cccs2)N(Cc2cccc(OC(F)(F)F)c2)C=C1C(=O)OCCS(C)(=O)=O (stereo not drawn),-0.176 (inactive)
7,O=C1CCCC=C1C(O)CCOCc1ccccc1 (stereo not drawn),1.58 (inactive)
8,CC(C)=CCCC(C)=CCON=C1[C@H]2CCn3c(=O)n(Cc4cc5c(cc4Cl)OCO5)c(=O)n3[C@H]2[C@H](O)[C@@H]2O[C@H]12,0.752 (inactive)
9,O=C1C2=CC[C@H]3C(=O)N(Cc4ccc5c(c4)OCO5)C(=O)[C@H]3[C@H]2[C@H](O)[C@@H]2O[C@H]12,0.593 (inactive)
10,CO[C@@H]1COC(=O)CC=C[C@@H](C)[C@@H]2C=C[C@H](O)[C@@H](COC(=O)[C@H](C)NC(=O)CC=C[C@H]1C)O2,0.361 (inactive)
11,COCCOC(=O)N1C(=O)[C@@]2(c3cc(C#CC4(O)CCCCCC4)ccc31)[C@H](c1ccc(OCCO)cc1)N1[C@H](c3ccccc3)[C@H](c3ccccc3)OC(=O)[C@H]1[C@@H]2C(=O)NC[C@H](O)c1ccccc1,-0.294 (inactive)
12,CCCCC(=C=CC[C@H](O)c1ccccc1OCCO)C[C@H](O)COCc1ccccc1,-1.01 (inactive)
13,C[C@@H]1C=CCC(=O)OC[C@H](C)C(=O)N2CCC[C@H]2C(=O)OC1,0.465 (inactive)
14,CC(C)c1ccc(NN2C(C(O)c3ccc4c(c3)OCO4)C=CC3C(=O)N(c4ccccc4)C(=O)C32)cc1 (stereo not drawn),2.22 (inactive)
15,COc1ccc(COC(=O)NN=C2C[C@@H](O)[C@@H](O)[C@@H]3[C@@H]4C(=O)N(c5ccc(F)cc5F)C(=O)[C@@H]4CC[C@@H]23)cc1,-0.138 (inactive)
16,C=C(/C(=C/C[C@@H](OC(=O)c1ccncc1)c1ccc(OCCO)cc1)c1cnc2ccccc2c1)C(C)C,-2.27 (inactive)
17,Cn1c(=O)n2n(c1=O)[C@H]1[C@H](O)[C@@H]3O[C@@H]3C(=NOC[C@@H](O)COCc3ccco3)[C@H]1CC2,-0.532 (inactive)
18,CCOC(=O)CCN1C(=O)[C@H]2[C@H]3[C@H](O)[C@H](O)CC(=NNC(=O)OCc4ccc(OC)cc4)[C@@H]3CC[C@H]2C1=O,0.455 (inactive)

row,SMILES,z-score
1,CCCNC(=O)OC[C@H]1O[C@H](CCON=CC[C@@H]2C=C[C@H](OC(C)=O)[C@@H](COC(C)=O)O2)C=C[C@@H]1Oc1ccc(OC)cc1,0.335 (inactive)
2,COC(=O)[C@H](C)NC(=O)CCC1CC(OC(=O)NCc2cccc3ccccc23)CC2(CCCC(COC(=O)NCCc3ccc(Cl)cc3)O2)O1 (stereo partly drawn),1.93 (inactive)
3,COc1ccc(O[C@H]2C=C[C@@H](c3ccccc3)O[C@@H]2COC(=O)CCC(C)=NO[C@@H](C)c2cc(-c3c(C)cc(C)cc3C)no2)cc1,0.0014 (inactive)
4,CN(C)C(=O)[C@@]1(Cc2ccccc2)N=C(c2ccc(OCCCO)cc2)O[C@H]1c1ccccc1CN=[N+]=[N-],-1.47 (inactive)
5,COc1ccc(OC[C@H]2Cc3c(-c4ccccc4)nc4c(c3CO2)CN(CCOc2ccccc2)CC4)cc1,0.114 (inactive)
6,COC(=O)C1=C(C)N(Cc2ccccc2)[C@]23O[C@](C(=O)OC)(C(=O)N2[C@@H]1c1ccccc1)[C@H]1CCOC(=O)[C@H]13,-0.203 (inactive)
7,COC(=O)CC=C[C@@H](C)[C@@H](C=NO[C@@H](C)c1cc(-c2c(C)cc(C)cc2C)no1)OC,0.8 (inactive)
8,COc1ccc(O[C@H]2C=C[C@@H](c3ccccc3)O[C@@H]2COC(=O)CCC(C)=NO[C@H](C)c2cn([C@@H]3COC[C@H]3O)nn2)cc1,1.39 (inactive)
9,CC(C)=NOCc1cccc(-c2cc(-c3ccccc3)no2)c1,0.603 (inactive)
10,CCCNC(=O)OC[C@H]1O[C@H](CCON=C2[C@H]3CCn4c(=O)n(-c5ccccc5)c(=O)n4[C@H]3[C@H](O)[C@@H]3O[C@H]23)C=C[C@@H]1Oc1ccc(OC)cc1,-0.257 (inactive)
11,CC[C@@H](c1ccccc1)n1c(=O)n2n(c1=O)[C@H]1[C@H](O)[C@@H]3O[C@@H]3C(=NOCC(C)C)[C@H]1CC2,0.0491 (inactive)
12,COC(=O)C1=C(C)[C@@H](O)[C@@H](C)[C@H](c2c(OC)c(OC)c(C)c(OC)c2OC)O1,-0.298 (inactive)
13,CC(C)C[C@@H]1NC(=O)[C@H]2C[C@@H](C(=O)O)[C@@H](c3ccc(O)cc3)N2C1=O,6.75 (inactive)
14,CC(=O)OC[C@H]1O[C@@H](ON=C[C@@H](C)[C@H](OCc2ccccc2)C(C)C)[C@H](OC(C)=O)[C@@H](OC(C)=O)[C@@H]1OC(C)=O,-0.703 (inactive)
15,COc1ccc(O[C@@H]2[C@H](O)CO[C@H]2C=CC#Cc2ccccc2)cc1,-0.606 (inactive)
16,CCN1C(=O)[C@H]2[C@H]3[C@H](O)[C@H](O)CC(=NOC[C@@H](C)[C@H](OCc4ccccc4)C(C)C)[C@@H]3CC[C@H]2C1=O,0.199 (inactive)
17,COC(=O)[C@]1(CO)N=C(c2ccc(OCCCO)cc2)O[C@@H]1c1ccccc1N=[N+]=[N-],2.29 (inactive)
18,CCCCCN1CC=CC23O[C@@H]4C=CCOC(=O)[C@@H]4[C@H]2C(=O)N(CCCCCCO)[C@@H]3C1=O (stereo partly drawn),0.428 (inactive)
